For 18 molecules, Potency, outcome and activity change, negative = inhibition results are on record in PubChem BioAssay (NCATS).

Several values for one entry are separate records, joined by “and”; a condition that tells them apart may be missing. Equal entries are not always repeated. Unmarked numbers belong to inactive results. Records with an inconclusive call do not appear. Activity calls are given as the source filed them. The call rests on the fitted dose curve; in most records, active means well fitted curve in the direction sought with a large enough effect; inconclusive means small, poorly fitted or top-dose-only effect, or another doubt; inactive means no such curve, though single readings can be large; an effect the other way counts as inactive or inconclusive.

One test has as its target Furin (Homo sapiens) (UniProt P09958). The test is described as follows: Furin counterscreen qHTS for Zika virus inhibitors (AID 1347149). Further: nearly all actives have a fitted effect of over 70% in size. Further: potency means the concentration at half of the fitted maximal effect.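 On activity change, negative = inhibition: purified recombinant full-length human furin enzyme at 5 nM; fluorescence gain from furin cutting a BOC-RVRR-AMC peptide substrate over 15 min; top concentration of the series differs between compounds; plate controls were no-inhibitor control for no effect and no-enzyme control for full effect.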 The method, boiled down:
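Counterscreen measures cleavage of 2 microM BOC-RVRR-AMC, below its ~15 microM Km, by 5 nM full-length human furin at pH 7.0 after a 15-min compound preincubation. Inhibition derives from the 15-min fluorescence increase at 37C.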

Test [1] relates to Zika virus NS2B-NS3 protease (unlinked). The test is described as follows: Optimization of GU AMC qHTS for Zika virus inhibitors: Unlinked NS2B-NS3 protease assay (AID 1347151). Further: nearly all actives have a fitted effect of over 80% in size. Further: potency means the concentration at half of the fitted maximal effect.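 On activity change, negative = inhibition: series mostly up to about 52 µM; 0% = no-inhibitor control and -100% = no-enzyme control.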 The procedure, abridged: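 In this qHTS, compounds acted on 25 nM unlinked Zika NS2B–NS3 in pH 8.0 Tris/Tween buffer. Cleavage of an AMC peptide ran 15 min at room temperature, to about 20% conversion.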
Background: Quantitative high-throughput screening tests each substance at several concentrations.

Test [2] deals with Zika virus NS2B-NS3 protease. The test can be described thus: Primary screen GU AMC qHTS for Zika virus inhibitors (AID 1347154). Further: nearly all actives have a fitted effect of over 70% in size. Further: potency means the concentration at half of the fitted maximal effect.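 On activity change, negative = inhibition: 0% = no-inhibitor control and -100% = no-enzyme control.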 The method, boiled down:
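Unlinked Zika NS2B hydrophilic domain/NS3 protease domain noncovalent complex (25 nM final) in 10 mM Tris-HCl pH 8.0, 0.01% Tween 20, with AMC peptide substrate. Fluorescence (ex 340, em 450 nm) change over 15 min, room temperature; percent inhibition fitted to 4-parameter Hill equation.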

Test [3] can be described thus: Vero cells viability qHTS for Zika virus inhibitors (AID 1347167). Further: on the % scale 0 is the no-effect control and ±100 the full control effect. The procedure, abridged: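 To flag cytotoxic protease inhibitors, viability is measured by ATP-dependent luminescence (CellTiter Glo) after cells attached overnight receive compound for 24 to 48 hours in DMEM with 4% FBS.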
Test [4] can be described thus: Tertiary RLuc qRT-PCR qHTS assay for Zika virus inhibitors (AID 1347169). Further: nearly all actives have a fitted effect of over 55% in size. Further: potency means the concentration at half of the fitted maximal effect. On activity change, negative = inhibition: top concentration of the series differs between compounds; on the % scale 0 is the no-effect control and ±100 the full control effect. The method, boiled down: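 Inhibition of ZIKV-RLuc replication in Vero cells, read as Renilla luminescence 1-1.5 hrs after live-cell substrate addition, following 48-72 hrs infection at MOI 1-2 in presence of compound.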
A general note: In qPCR the cycle at which signal appears reflects the starting amount.

A short description of test [5]: qHTS to identify inhibitors of the type 1 interferon - major histocompatibility complex class I in skeletal muscle: primary screen against the NCATS Pharmaceutical Collection (AID 1347407).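 Further: luminescence of HiBiT knocked into endogenous HLA-B as interferon-induced MHC class I level; on the % scale 0 is the no-effect control and ±100 the full control effect.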 The procedure, abridged: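 A qHTS format is used: 8-point, 1:5 compound series with 46 uM top final concentration, applied alongside 4 ng/ml IFN-beta to HLA-B*08:01-HiBiT knock-in myoblasts. Luminescence is measured after 24 h treatment.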

In test [6] the target is N-terminal Xaa-Pro-Lys N-methyltransferase 1 (Homo sapiens) (UniProt Q9BV86). The test is described as follows: qHTS Assay for Inhibitors of N-terminal methyltransferase 1 (NTMT1): LOPAC validation of the NTMT1 SAHH-coupled ThioGlo3 Assay (AID 1347143).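 Further: SAH from peptide methylation measured as thiol fluorescence via SAHH coupling and ThioGlo3; nearly all actives have a fitted effect of over 70% in size.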 Further: potency means the concentration at half of the fitted maximal effect. The procedure, abridged:
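In this qHTS pilot against the LOPAC set, 125nM NTMT1 met compounds tested at multiple concentrations, and fluorescence was normalized to background.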

Test [7] addresses Lysine-specific demethylase 5B (Homo sapiens) (UniProt Q9UGL1). The test is described as follows: Optimization screen for KDM5B Histone Demethylases FDH coupled qHTS against the LOPAC library (AID 1347166). Further: 0% is about no effect. The procedure, abridged: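 KDM5BDeltaAP (200nM final) in 50mM HEPES pH 7.5, 0.01% Tween-20 was preincubated with compound for 10 min at room temperature. A substrate mix of 12.5uM H3K4Me3, 25uM a-ketoglutarate, ascorbate, Fe2+, NAD+ and formaldehyde dehydrogenase was then added. NADH fluorescence (340/450 nm) was read initially and after 30 min.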

Test [8] is described as follows: qHTS to identify inhibitors of the type 1 interferon - major histocompatibility complex class I in skeletal muscle: primary screen against the NCATS LOPAC collection (AID 1347405).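 Further: lytic HiBiT luminescence reporting HLA-B protein level; on the % scale 0 is the no-effect control and ±100 the full control effect.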 The method, boiled down:
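After 24 h at 37 C with compounds (7-point, 1:4.3 dilutions, 46 uM top final) plus 4 ng/ml IFN-beta, luminescence from lytic HiBiT detection was measured. HLA-B*08:01 in C25cl48 myoblasts carried an endogenous C-terminal HiBiT tag; medium lacked dexamethasone.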

Test [9] is described as follows: qHTS for inhibitors of adenylyl cyclases using a fission yeast platform: a pilot screen against the NCATS LOPAC library (AID 1347410).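 Further: plate controls were DMSO vehicle for no effect and DPI positive control for full effect.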 The method, boiled down: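 Inhibition of GNAS-stimulated AC9 activity in S. pombe was inferred from derepression of a PKA-repressed fbp1-GFP reporter, measured as cytometric fluorescence after 18 h at 30C with compounds at up to 57 µM.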

Test [10] in a line: Confirmatory screen GU Rhodamine qHTS for Zika virus inhibitors qHTS (AID 1347157). Further: potency means the concentration at half of the fitted maximal effect; nearly all actives have a fitted effect of over 70% in size. The conditions noted are these: purified enzyme assay, Rhodamine110 substrate fluorescence, 15 min. The procedure, abridged:
(§1)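 Unlinked NS2B/NS3, 25 nM; Rhod110 peptide, 1.5 microM; compounds, up to 114 microM. Reaction run 15 min at RT in 10 mM Tris-HCl pH 8.0, 0.01% Tween 20; kinetic fluorescence change fitted with a 4-parameter Hill model.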

Test [11] can be described thus: ZIKV-mCherry secondary qHTS for Zika virus inhibitors (AID 1347158). Further: top concentration of the series differs between compounds. The procedure, abridged:
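Percent infection is the share of Hoechst-identified Vero nuclei with mCherry signal above 450 RFU (3 SD over negative controls). Cells were infected with recombinant ZIKV-mCherry at MOI 1 after compound addition and imaged 48–72 h later.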

Test [12] concerns Zika virus NS2B-NS3 protease (linked construct). The test can be described thus: Primary screen NINDS Rhodamine qHTS for Zika virus inhibitors (AID 1347160). Further: nearly all actives have a fitted effect of over 55% in size. Further: potency means the concentration at half of the fitted maximal effect. The procedure, abridged: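 Single-chain NS2B-NS3 protease, 25 nM, pH 8.0; compounds preincubated 15 min. Activity: Rhodamine110 release from 1.5 microM substrate over 15 min, room temperature, data fitted to 4-parameter Hill.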

Test [13] can be described thus: Confirmatory screen NINDS Rhodamine qHTS for Zika virus inhibitors (AID 1347161). Further: potency means the concentration at half of the fitted maximal effect; nearly all actives have a fitted effect of over 60% in size. The method, boiled down: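 qHTS dose-response: 25 nM linked protease, pH 8.0 Tris/Tween buffer, cpd titration, 15 min RT preinc, 1.5 microM Rhod110 peptide, 15 min reaction (~15% conversion), Ex480/Em540; 4-parameter Hill fit.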
For test [14], the system named is Zika virus NS2B-NS3 protease (linked). The test can be described thus: 384 well plate NINDS AMC confirmatory qHTS for Zika virus inhibitors (AID 1347163).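 Further: linked protease at 5 30 or 60 nM final depending on run; fluorescence of AMC released from Ac-VKTGKR-AMC peptide cleaved by the protease; top concentration of the series differs between compounds; 0% = no-inhibitor control and -100% = no-enzyme control; nearly all actives have a fitted effect of over 50% in size.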 The method, boiled down: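 Fluorescence at 355/460 nm was read after 25 minutes of cleavage of 30 microM Ac-VKTGKR-AMC at room temperature, in the dark. Before substrate addition, compounds (up to 1 mM final) sat ~15 minutes with 5, 30 or 60 nM linked protease. Signals were normalized to no-enzyme and no-inhibitor wells.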

Test [15] has as its system Zika virus NS2B-NS3 protease (linked construct). The test is described as follows: 384 well plate NINDS Rhodamine confirmatory qHTS for Zika virus inhibitors (AID 1347164). Further: potency means the concentration at half of the fitted maximal effect; nearly all actives have a fitted effect of over 65% in size. The method, boiled down:
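Cleavage of Ac-LKRR-Rhodamine 110 (10 microM final) by linked protease (final 5, 30 or 60 nM) was followed as fluorescence at 485/538 nm after 25 min, room temperature, dark. Compounds preincubated ~15 min.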

The test system is the same in test [16]. The test can be described thus: Confirmatory screen NINDS AMC qHTS for Zika virus inhibitors (AID 1347152). The method, boiled down: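 Concentration-response confirmation used the NINDS linked protease (NS2B hydrophilic domain joined to NS3 protease domain), 1 nM, with a 15-min compound preincubation. Substrate, Nle-KRR-AMC at 10 microM, was read by UV fluorescence before and after 15 min.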

The subject of test [17] is Zika virus NS2B-NS3 protease (unlinked complex). The test can be described thus: Primary screen GU Rhodamine qHTS for Zika virus inhibitors: Unlinked NS2B-NS3 protease assay (AID 1347159). Further: nearly all actives have a fitted effect of over 60% in size. Further: potency means the concentration at half of the fitted maximal effect. The method, boiled down: as §1

Sequence of Furin (Homo sapiens) (P09958 whole entry, looked up): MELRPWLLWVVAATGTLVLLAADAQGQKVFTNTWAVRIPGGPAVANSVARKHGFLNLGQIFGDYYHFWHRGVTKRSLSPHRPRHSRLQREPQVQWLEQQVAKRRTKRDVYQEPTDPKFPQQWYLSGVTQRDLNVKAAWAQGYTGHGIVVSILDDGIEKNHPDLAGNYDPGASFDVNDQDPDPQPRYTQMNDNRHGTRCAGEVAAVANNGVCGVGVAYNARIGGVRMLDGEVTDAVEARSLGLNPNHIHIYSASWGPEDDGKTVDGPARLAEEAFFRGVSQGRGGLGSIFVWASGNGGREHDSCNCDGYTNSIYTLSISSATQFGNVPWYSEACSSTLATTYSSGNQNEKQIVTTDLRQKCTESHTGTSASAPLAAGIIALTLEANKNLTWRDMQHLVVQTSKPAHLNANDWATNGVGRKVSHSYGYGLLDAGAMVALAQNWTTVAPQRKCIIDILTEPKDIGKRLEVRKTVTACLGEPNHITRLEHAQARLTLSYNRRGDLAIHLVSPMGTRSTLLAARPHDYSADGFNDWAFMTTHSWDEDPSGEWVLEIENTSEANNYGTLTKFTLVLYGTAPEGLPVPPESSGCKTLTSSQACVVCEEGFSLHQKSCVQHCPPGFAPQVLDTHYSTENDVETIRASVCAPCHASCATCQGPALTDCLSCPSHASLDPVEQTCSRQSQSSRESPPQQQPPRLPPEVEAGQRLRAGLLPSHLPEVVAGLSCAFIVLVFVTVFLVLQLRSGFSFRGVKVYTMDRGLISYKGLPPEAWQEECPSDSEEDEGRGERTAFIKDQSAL
Sequence of Lysine-specific demethylase 5B (Homo sapiens) (Q9UGL1 whole entry, looked up): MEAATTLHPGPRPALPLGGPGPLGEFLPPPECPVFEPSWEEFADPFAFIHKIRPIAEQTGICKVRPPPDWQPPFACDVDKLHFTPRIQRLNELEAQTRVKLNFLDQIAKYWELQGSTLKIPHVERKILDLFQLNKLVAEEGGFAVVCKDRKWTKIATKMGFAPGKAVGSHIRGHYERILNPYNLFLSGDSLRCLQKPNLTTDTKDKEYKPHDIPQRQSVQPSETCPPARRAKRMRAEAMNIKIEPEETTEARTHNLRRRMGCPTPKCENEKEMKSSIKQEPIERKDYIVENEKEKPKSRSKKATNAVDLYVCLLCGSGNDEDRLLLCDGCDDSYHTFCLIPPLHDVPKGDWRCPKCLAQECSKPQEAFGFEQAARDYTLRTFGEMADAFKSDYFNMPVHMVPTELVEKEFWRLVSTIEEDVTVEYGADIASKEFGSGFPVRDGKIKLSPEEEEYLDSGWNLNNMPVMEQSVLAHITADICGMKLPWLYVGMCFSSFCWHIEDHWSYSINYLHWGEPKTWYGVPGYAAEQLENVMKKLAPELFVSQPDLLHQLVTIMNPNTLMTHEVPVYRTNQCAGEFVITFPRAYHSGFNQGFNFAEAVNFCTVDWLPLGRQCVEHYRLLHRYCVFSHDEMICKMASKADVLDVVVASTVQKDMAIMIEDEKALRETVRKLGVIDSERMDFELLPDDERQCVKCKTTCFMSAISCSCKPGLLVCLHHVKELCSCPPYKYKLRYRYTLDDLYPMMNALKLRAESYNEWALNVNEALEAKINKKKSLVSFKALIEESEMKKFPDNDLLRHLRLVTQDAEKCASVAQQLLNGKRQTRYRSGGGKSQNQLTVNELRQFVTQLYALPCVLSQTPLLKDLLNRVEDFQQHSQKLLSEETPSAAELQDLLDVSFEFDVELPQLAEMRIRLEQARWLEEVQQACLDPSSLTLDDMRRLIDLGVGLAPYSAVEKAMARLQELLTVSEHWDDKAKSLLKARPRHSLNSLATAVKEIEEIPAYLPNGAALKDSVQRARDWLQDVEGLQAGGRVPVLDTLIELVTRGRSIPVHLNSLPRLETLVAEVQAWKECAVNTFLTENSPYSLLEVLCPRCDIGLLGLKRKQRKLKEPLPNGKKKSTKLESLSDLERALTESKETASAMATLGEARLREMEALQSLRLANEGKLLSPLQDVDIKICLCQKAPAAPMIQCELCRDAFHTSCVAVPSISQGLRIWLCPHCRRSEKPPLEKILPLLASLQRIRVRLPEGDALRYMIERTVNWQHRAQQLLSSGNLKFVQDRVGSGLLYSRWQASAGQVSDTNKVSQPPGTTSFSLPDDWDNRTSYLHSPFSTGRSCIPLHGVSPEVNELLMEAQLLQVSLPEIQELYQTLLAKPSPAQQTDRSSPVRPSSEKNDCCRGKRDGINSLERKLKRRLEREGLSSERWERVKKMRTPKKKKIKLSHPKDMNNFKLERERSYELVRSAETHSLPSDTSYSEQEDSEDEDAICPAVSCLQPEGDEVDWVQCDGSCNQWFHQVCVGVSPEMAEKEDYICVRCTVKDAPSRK
Sequence of N-terminal Xaa-Pro-Lys N-methyltransferase 1 (Homo sapiens) (Q9BV86 whole entry, looked up): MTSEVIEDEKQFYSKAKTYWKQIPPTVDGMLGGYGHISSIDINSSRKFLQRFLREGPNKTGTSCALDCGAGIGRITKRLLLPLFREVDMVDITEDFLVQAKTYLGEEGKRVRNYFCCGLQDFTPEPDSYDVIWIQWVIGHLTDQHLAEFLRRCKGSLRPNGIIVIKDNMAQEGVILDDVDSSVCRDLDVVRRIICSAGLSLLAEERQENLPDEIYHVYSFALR

For `S=c1nc[nH]c2nc[nH]c12`, the Potency result (with Furin (Homo sapiens); in [1]; in test [2]; in test [3]; in test [5]) was “inactive” in each case. Besides, the Potency in [4] was 20.8 µM (active).
For `CC(=O)N1CCN(c2ccc(OC[C@H]3CO[C@](Cn4ccnc4)(c4ccc(Cl)cc4Cl)O3)cc2)CC1`, the Potency in test [6] is 50.1 µM (active). Also, the Potency entry in [1], in test [2] and in test [8] was “inactive” throughout. In addition, the molecule was called inactive in test [7] and in [9].
Turning to `C[C@H](Cn1cnc2c(N)ncnc21)OCP(=O)(O)O`, the Potency entry in [2] was “inactive”.
With `CC(=O)Nc1ccc(O)cc1`, the Potency result in test [2] was “inactive”.
As to `N[C@@H](Cc1cc(I)c(Oc2cc(I)c(O)c(I)c2)c(I)c1)C(=O)O`, the Potency result (with Furin (Homo sapiens); in test [2]; in test [11]; in test [14]; in test [3]; in test [5]) was “inactive” throughout. Also, the Potency in [10] was 6.1 µM (active); in test [12] it was 6.31 µM (active); in test [13] it was 9.67 µM (active) and 12.6 µM (active); in test [15], 10 µM (active). Also, in test [4], the activity change, negative = inhibition is -3.48% [at 0.566 µM].
For the molecule `O=C(O)c1cn(-c2ccc(F)cc2)c2cc(N3CCNCC3)c(F)cc2c1=O`, the Potency with Furin (Homo sapiens) was 24.1 µM (active); in test [16], 24.1 µM (active) and 27.1 µM (active). Also, the Potency result in test [3], in test [4] and in test [5] was “inactive” in each case.
Regarding `CC[C@]1(O)C[C@H]2CN(CCc3c([nH]c4ccccc34)[C@@](C(=O)OC)(c3cc4c(cc3OC)N(C=O)[C@H]3[C@@](O)(C(=O)OC)[C@H](OC(C)=O)[C@]5(CC)C=CCN6CC[C@]43[C@@H]65)C2)C1`, in [2], the Potency entry is “inactive”.
For the molecule `Oc1ccc2ccccc2c1SSc1c(O)ccc2ccccc12`, the Potency in [6] is 35.5 µM (active); in test [1] it was 10.6 µM (active). In test [9], the molecule was called inactive.
Turning to `Nc1nc(N)c(N=O)c(OCC2CCCCC2)n1`, the Potency entry in [6], in [1] and in test [2] was “inactive” each time. Besides, the call in [7] and in [9] was inactive.
For the molecule `O=C(CS(=O)Cc1ccco1)NCC=CCOc1cc(CN2CCCCC2)ccn1` (configuration not stated), the Potency entry in [2] was “inactive”.
`Cc1cc2c(s1)Nc1ccccc1N=C2N1CCN(C)CC1`: the Potency entry in [2], in test [17], in [12] and in [5] was “inactive” each time.
For `C[Se]CCC(N)C(=O)O` (configuration not stated), in test [2], the Potency entry was “inactive”.
`CN(c1nccc(=O)[nH]1)C1CCN(c2nc3ccccc3n2Cc2ccc(F)cc2)CC1`: the Potency entry in test [2], in [12] and in test [5] was “inactive” throughout.
For `CC(C)c1ccc2oc3nc(N)c(C(=O)O)cc3c(=O)c2c1`, the Potency in [2] is 15.8 µM (active). The Potency entry in [5] was “inactive”.
`CCC(C)(Oc1ccc(C2(c3ccc(OC(C)(CC)C(=O)O)cc3)CCCCC2)cc1)C(=O)O` (configuration not stated): the Potency result in [2] and in test [5] was “inactive” throughout. Further, the Potency in test [17] was 31.6 µM (active).
In the case of `CC(=O)O[C@H]1C(=O)[C@@]2(C)C([C@H](OC(=O)c3ccccc3)[C@]3(O)C[C@H](OC(=O)[C@H](O)[C@@H](NC(=O)c4ccccc4)c4ccccc4)C(C)=C1C3(C)C)[C@]1(OC(C)=O)CO[C@@H]1C[C@@H]2O` (some centres not stated), the Potency entry in test [2], in test [17] and in test [12] was “inactive” throughout. The result in test [7] was inactive.
For the molecule `CCCCCCCCCCCCCCCCCCCCCCO`, the Potency result in test [2] is “inactive”.
With `CC(C)c1nc(CN(C)C(=O)N[C@H](C(=O)N[C@@H](Cc2ccccc2)C[C@H](O)[C@H](Cc2ccccc2)NC(=O)OCc2cncs2)C(C)C)cs1`, the Potency result in test [2], in [17], in test [12] and in test [5] was “inactive” each time.
